# Compound activity from PubChem.
# FBPA coupling cs – qHTS Assay for Inhibitors of Fructose-1,6-bisphosphate Aldolase from Giardia Lamblia: Coupling assay counterscreen; actives 0.67% (n = 290,000); coupling enzyme system counterscreen, AmpLite Red fluorescence; activity change, negative = inhibition, % at 58.2 µM, hits read low; AID 2472, 2010; in the data active means activity change below about -30%
#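 First, compound is pin-transferred into glyceraldehyde-3-phosphate coupling-enzyme reagent at 57.5 uM final and held 10 min at RT. Next, substrate, coupling system and AmpLite Red are added. After 20 min RT, fluorescence (525/598 nm) is read.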
# Sfp PPTase inh – qHTS Assay for Inhibitors of Bacillus subtilis Sfp phosphopantetheinyl transferase (PPTase); 4'-phosphopantetheinyl transferase ffp (Bacillus subtilis), Q9F4F7; Biochemical Sfp PPTase activity, qHTS; Potency, µM, inactives show largest response in the series, negative = inhibition, usual class: inhibitors; actives 3.5% (n = 310,000);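 further: the enzyme is Sfp with the accession as filed and its product quenches rhodamine fluorescence; potency means the concentration at half of the fitted maximal effect; 0% = enzyme reaction without inhibitor and -100% = no enzyme wells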
#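 Fluorescence-quenching assay with 15 nM Sfp, 5 uM rhodamine-CoA and 12.5 uM BHQ-2-labelled ybbR peptide in pH 7.6 Hepes/MgCl2 buffer. Enzyme was pre-incubated with compound for 15 min at room temperature. Rate was taken from the 30-min fluorescence change (525/598 nm).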
# Tau fluor counter – Counterscreen qHTS for Inhibitors of Tau Fibril Formation, Fluorescence Polarization; tau K18 P301L Alexa594 fluorescence, heparin fibrillization; AID 1463, 2008; actives 0.93% (n = 280,000); Potency, µM (highest dose often 57.7 µM), without a hit: at the top dose activity change, negative = decrease; further: potency means the concentration at half of the fitted maximal effect; nearly all actives have a fitted effect of over 55% in size
#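 Human K18 P301L tau (15 uM unlabeled plus 0.24 uM Alexa 594-labeled, final) in 100 mM sodium acetate pH 7 was mixed with compound and 20 uM heparin and incubated 6 hr at 37 C.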
# Tau fibril FP – qHTS for Inhibitors of Tau Fibril Formation, Fluorescence Polarization; Microtubule-associated protein tau (Homo sapiens), P10636; AID 1468, 2008; Potency, µM (series often up to 57.7 µM), inactives show at the top dose activity, negative = inhibition, hits mostly inhibitors; K18 P301L tau heparin fibrillization, Alexa594 FP, 6 h; actives 0.39% (n = 280,000); further: potency means the concentration at half of the fitted maximal effect; nearly all actives have a fitted effect of over 55% in size
# Target sequence (P10636 561-689 P618L limits assumed): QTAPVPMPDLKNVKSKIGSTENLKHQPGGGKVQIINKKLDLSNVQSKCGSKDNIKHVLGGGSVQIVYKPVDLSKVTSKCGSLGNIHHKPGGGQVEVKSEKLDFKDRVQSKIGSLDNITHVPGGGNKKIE
#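 Compound effects on tau fibrillization are measured by Alexa 594 fluorescence polarization (ex 555, em 632 nm). K18 P301L tau is used at 15 uM with 0.24 uM labeled tracer, and 20 uM heparin induces aggregation over 6 hr at 37 C.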
# Tau ThT inhib – qHTS for Inhibitors of Tau Fibril Formation, Thioflavin T Binding. recombinant tau K18 P301L (four-repeat tau fragment), heparin-induced fibrillization, ThT fluorescence. actives 2.1% (n = 270,000). Potency, µM (doses to about 57.4 µM), for inactives: at the highest dose activity, negative = inhibition, usual class: inhibitors. AID 1460, 2008; further: potency means the concentration at half of the fitted maximal effect; nearly all actives have a fitted effect of over 55% in size
#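 Heparin-induced (20 uM) aggregation of recombinant human K18 P301L tau, 15 uM unlabeled with 0.24 uM labeled, pH 7 acetate buffer, 6 hr at 37 C with compound. Fibrils quantified by 30 uM ThT fluorescence after 1 hr ambient incubation.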
# * marks the source's active call; other numbers are inactive results; ? = inconclusive; · = not tested or not shown; [ ] = dose if it differs, or a comment. Shown are actives, neighbours in structure and some others; about 5.2% of the full set was active somewhere. Unless noted, the call rests on the fitted dose curve; in most records, active means well fitted curve in the direction sought with a large enough effect; inconclusive means small, poorly fitted or top-dose-only effect, or another doubt; inactive means no such curve, though single readings can be large; an effect the other way counts as inactive or inconclusive. Unless noted, on the % scale 0 is the no-effect control and ±100 the full control effect.
SMILES,FBPA coupling cs,Sfp PPTase inh,Tau fluor counter,Tau fibril FP,Tau ThT inhib
Cc1ccc(-n2nc3c(=O)n(CC(=O)NC(C)C)nc(C)c3c2C)cc1,·,·,6.1%,1.4%,12.8%
COc1ccc(OC)c(NC(=O)c2c(NCc3ccc(OC)c(OC)c3)sc3c2CCC(C)C3)c1 (stereo unspecified),·,·,?,0.1%,?
O=C(CCN1CCN(c2ccccc2)CC1)N/N=C/c1ccc(O)c(O)c1O,-40.0*,8.91µM*,2.1%,-1.9%,7.2%
CN(C)CC/C=C1\c2cc(F)ccc2CSc2ccccc21,1.6,79.4µM*,1.9%,2.7%,-9.3%
CCCCSCc1ccc(C(=O)O)o1,6.1,18.8%,4.4%,1.4%,-0.8%
O=C(COc1ccc(/C=C\[N+](=O)[O-])cc1)N1CCOCC1,-3.6,39.8µM*,11.8%,-5.7%,-17.5%
COc1ccccc1Nc1c2c(nc3ccc(NC(=O)c4cccc(F)c4)cc13)CCCC2,·,·,?,-9.7%,?
O=c1c2c3c(sc2nc(NCCO)n1CCc1ccccc1)CCCCC3,-3.6,7.4%,14.1µM*[quencher],?,?
Cc1ccc(-c2cccc(NC(=O)C3C4C=CC(C4)C3C(=O)O)c2)o1 (stereo unspecified),7.1,35.5µM*,-4.2%,8.7%,-12.7%
CC1=C(C(=O)OCc2ccccc2)C(c2ccsc2)C(C#N)=C(N)O1 (stereo unspecified),2.6,-7.9%,-29.4%,?,-7.0%
c1ccc(CN2CCN(c3nc(NCc4ccco4)c4ccccc4n3)CC2)cc1,-8.4,44.7µM*,?,13.4%,-15.0%
CCc1ccccc1N1CC(c2nnc(NC(=O)c3ccco3)s2)CC1=O (stereo unspecified),·,·,-7.4%,0.8%,-10.6%
NCCNc1ccc([N+](=O)[O-])c(Sc2nc3ccccc3[nH]2)c1,2.7,-1.5%,?,-5.1%,?
CCCSC1=C(C#N)C(c2cccs2)CC(=O)N1 (stereo unspecified),0.0,25.1µM*,-5.8%,-1.3%,-9.8%
COC(=O)CCCC1=CC2=CC(=O)C(C)(OC(=O)c3cccs3)C(=O)C2=CN1CCCOC(C)C (stereo unspecified),-30.9*,2.6%,-5.2%[11.6 µM],-0.7%[11.6 µM],?
CC(C)(C)c1nnc(NC(=O)c2ccc(Cl)nc2)s1,-36.3*,8.8%,-4.7%,-0.6%,-3.2%
Cc1nc(-c2ccccc2)sc1CCNC(=O)C(=O)Nc1ccc2c(c1)OCO2,·,·,-5.3%,-7.6%,?
C/C(Cc1ccccc1)=N\NC(=O)c1ccccn1,3.1,50.1µM*,·,·,·
Cc1ccc(-c2nc(Nc3ccc(N4CCOCC4)cc3)c3ccccc3n2)cc1,-4.3,-1.0%,3.98µM*[quencher],?,15.8µM*
COc1ccc(-c2nc3ccccc3s2)cc1NC(=O)c1ccccc1OC,·,·,-21.6%,-8.9%,0.5%
COc1ccc(C(Nc2ccccn2)c2ccc3ccc(C)nc3c2O)cc1C (stereo unspecified),·,·,-19.2%,2.8%,15.8µM*
O=C(NCCc1nc2ccccc2[nH]1)c1cc([N+](=O)[O-])cc([N+](=O)[O-])c1,2.6,?,-14.9%,3.0%,?
NNc1nc2ccc(F)cc2s1,-8.4,-19.0%,17.8µM*[quencher],?,25.1µM*
COc1cccc(NS(=O)(=O)c2ccc3[nH]cc(C(=O)NC(C)c4ccccc4)c(=O)c3c2)c1 (stereo unspecified),·,·,?,7.94µM*,10.9%
CCOc1ccccc1CNc1ncnc2onc(-c3ccc(F)cc3)c12,·,·,-16.8%,-5.8%,-3.5%
SMILES,FBPA coupling cs,Sfp PPTase inh,Tau fluor counter,Tau fibril FP,Tau ThT inhib
Cc1ccc(S(=O)(=O)NCCC(=O)Nc2ccc(Cl)c(Cl)c2)cc1,-5.1,15.9%,?,?,3.0%
COC(=O)c1cc2sc(Cl)cc2n1Cc1nc(-c2cccc(C)c2)oc1C,-5.2,?,-15.1%,-1.9%,-12.5%
O=C1CSC(=Nc2ccccc2)N1Cc1ccccc1,4.6,-14.2%,-6.9%,6.6%,-5.0%
Fc1ccc(NC(=S)Nc2cccnc2)cc1Cl,-6.3,28.2µM*,?,?,-4.3%
COc1ccccc1-c1nn2c(C3COc4ccccc4O3)nnc2s1 (stereo unspecified),2.1,20µM*,-12.2%,-13.6%,?
N#Cc1ccccc1OCC(=O)N1CCN(c2ccccc2)CC1,·,·,-11.3%,-4.7%,-12.5%
Cc1cc(C)n(CC(=O)N/N=C/c2ccccn2)n1,1.2,17.8µM*,-6.0%,0.3%,13.4%
CC(C)CCC[C@@H](C)[C@@H]1CC[C@H]2C3=CC=C4CC(O)CC[C@]4(C)[C@H]3CC[C@@]21C (stereo partly specified),-2.2,?,·,·,·
Cc1ccc(-n2c(=O)c3c(c4cc(C)ccc4n3C)n(CC(=O)NCc3ccccc3)c2=O)cc1,·,·,9.7%,-4.5%,10.2%
CC(=O)c1ccc(NC(=O)CN2CCN(CC(=O)Nc3ccc(C(C)=O)cc3)CC2)cc1,-0.5,9.7%,·,·,·
NC(=O)c1cc(N2C(=O)C=CC2=O)ccc1Cl,8.9,8.91µM*,-14.0%,-20.4%,?
CCOCCc1nnc(NC(=O)C(=O)c2cc(C)n(-c3ccc(C)c(C)c3)c2C)s1,·,·,-5.2%,-6.3%,2.9%
